High-throughput results: PubChem BioAssay, several laboratories
TRPM1 prom inh: reduces MITF-dependent TRPM1 promoter luciferase signal; SK-MEL-5 TRPM1 promoter luciferase, 24 h; inhibition, % at 12.5 µM; 330,000 compounds, 0.83% hits; AID 488899;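 active means mean inhibition across replicates of 60% or more, whatever share of single replicates reaches that level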
Peg3 prom inh: reduces Peg3 promoter-driven luciferase expression in HeLa; inhibition, % at 20 µM; AID 588405; 360,000 compounds, 1.7% hits; HeLa PEG-Prom luciferase reporter, luminescence, overnight;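 active means inhibition of at least 50% at 20 µM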
HIF-2a inh: blocks HIF-2a reporter activity. inhibition, % at 18.8 µM. AID 624352. 786-0 RCC cells HIF-2a reporter, luciferase luminescence, overnight. 360,000 compounds, 0.72% hits;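 active means inhibition of the luminescence signal of 40% or more relative to plate controls, in a single-dose primary screen at 18.75 µM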
KKLEB cytotox: CF airway cell cytotoxicity counter-screen; KKLEB CF airway cells viability, ATPlite luminescence, overnight; stronger effect = lower value; cells stimulated with P. aeruginosa culture filtrate; activity change (cytotoxicity), % at 5 µM; 360,000 compounds, 0.36% hits; AID 602141;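 active means corrected activity change at or below -50% at 5 µM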
CF NFkB inh: cystic fibrosis NF-kB activation inhibition | KKLEB NF-kB-GFP reporter, PAF-induced, GFP fluorescence overnight | inhibition, % at 5 µM | 360,000 compounds, 0.86% hits;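 active means at least 50% inhibition at 5 µM, scaled per plate between neutral and stimulator controls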;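 further: PAF is a Pseudomonas aeruginosa culture filtrate used as stimulus; plate controls were PAF-stimulated DMSO wells for no effect and unstimulated DMSO wells for full effect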
Shn3 inh set2: reduces Shn3 3'UTR luciferase signal in osteoblasts; inhibition, % at 12.5 µM; 360,000 compounds, 0.52% hits; Clone20 osteoblast Shn3 3'UTR firefly luciferase, 24 h;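 active means mean inhibition of at least 75% with every replicate also reaching 75%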;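 further: 0% = median of neutral control wells and 100% = pilot-screen positive control compound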
Mdm2 MdmX conf: confirmation of inhibitors of human Mdm2/MdmX interaction, set 2. shares compounds with HIF-2a inh. SaOS-2 split-luciferase Mdm2/MdmX complementation, luminescence. inhibition, % at 8 µM. 740 compounds, 99% hits;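 active means mean inhibition of the luminescence signal across two replicates at or above 26 percent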
Target sequence (O15151 whole entry, looked up): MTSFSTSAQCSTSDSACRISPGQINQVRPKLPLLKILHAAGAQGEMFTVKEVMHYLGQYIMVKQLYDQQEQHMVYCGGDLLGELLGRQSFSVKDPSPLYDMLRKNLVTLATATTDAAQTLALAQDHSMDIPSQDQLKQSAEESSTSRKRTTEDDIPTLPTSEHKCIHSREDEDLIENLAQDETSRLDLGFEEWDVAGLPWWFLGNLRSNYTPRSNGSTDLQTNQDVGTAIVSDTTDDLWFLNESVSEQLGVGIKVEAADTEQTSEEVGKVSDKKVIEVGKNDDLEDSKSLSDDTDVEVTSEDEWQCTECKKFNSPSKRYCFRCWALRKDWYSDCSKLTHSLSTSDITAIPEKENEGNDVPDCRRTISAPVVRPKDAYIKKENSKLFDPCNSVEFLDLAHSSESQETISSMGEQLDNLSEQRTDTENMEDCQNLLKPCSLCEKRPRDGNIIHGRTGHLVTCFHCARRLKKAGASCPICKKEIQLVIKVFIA
Target sequence (Q00987 whole entry, looked up): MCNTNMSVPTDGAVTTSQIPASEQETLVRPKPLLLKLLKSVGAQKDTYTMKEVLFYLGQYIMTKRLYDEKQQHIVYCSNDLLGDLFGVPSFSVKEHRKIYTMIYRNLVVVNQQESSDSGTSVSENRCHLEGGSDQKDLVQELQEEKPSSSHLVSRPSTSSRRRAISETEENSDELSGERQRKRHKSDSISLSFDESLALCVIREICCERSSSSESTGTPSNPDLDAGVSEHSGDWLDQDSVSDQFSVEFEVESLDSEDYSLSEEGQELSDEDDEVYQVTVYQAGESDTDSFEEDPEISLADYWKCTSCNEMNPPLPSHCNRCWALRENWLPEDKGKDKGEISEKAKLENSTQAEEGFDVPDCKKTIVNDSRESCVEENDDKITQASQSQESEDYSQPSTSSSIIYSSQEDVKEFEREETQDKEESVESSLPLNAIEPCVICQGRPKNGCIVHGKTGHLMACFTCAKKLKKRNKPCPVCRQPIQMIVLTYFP
HIF-2a conf: HIF-2a inhibition, single concentration confirmation | shares compounds with HIF-2a inh | 786-0 RCC cells, HIF-2a luciferase reporter luminescence, overnight | inhibition, % at 18.8 µM | 1,800 compounds, 56% hits;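 active means mean inhibition across four replicates of at least 40 percent at the single tested concentration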
HIF-1a cs: HIF-1a inhibition counter-screen for HIF-2a hits; shares compounds with HIF-2a inh; MiaPaCa-2 HIF-1a luciferase reporter, desferoxamine, overnight; inhibition, % at 18.8 µM; 1,800 compounds, 72% hits;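 active means mean inhibition of the reporter signal across four replicates at the single tested dose of 50% or more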
An asterisk follows results filed as active; / = no result given; ! = not active in a repeat. Compounds with a hit are over-represented: about 2.8% of the library has one in this group of screens.

SMILES | TRPM1 prom inh | Peg3 prom inh | HIF-2a inh | KKLEB cytotox | CF NFkB inh | Shn3 inh set2 | HIF-2a conf | HIF-1a cs | others
CC(NC(=O)c1ccc([N+](=O)[O-])cc1Cl)C1CC2CCC1C2 (stereo not given) | 2 | -31 | -67 | 3 | 16 | -9 | / | /
CC(=O)Nc1cccc(C(=O)/C=C/c2ccc(N(C)C)cc2)c1 | -30 | -251 | -217 | -18 | 3 | -30 | / | /
CC(=O)Nc1ccc(OCc2cccc3ccccc23)cc1 | 3 | 17 | 88* | 2 | -17 | 10 | 97* | 90*
Cc1nc2cc(-c3ccccc3)nn2c(C)c1CCC(=O)NC(C)c1ccc2c(c1)OCCO2 (stereo not given) | 19 | -36 | 66* | 0 | -12 | 26 | 79* | 45
O=S(=O)(/C(=C/c1ccc(C(F)(F)F)cc1)c1nc2ccccc2[nH]1)c1ccccc1 | 91* | 106* | 90* | -64* | 84* | 39 | 99* | 107*
CC(C)n1c(/C=C/[C@@H](O)C[C@@H](O)CC(=O)O)c(-c2ccc(F)cc2)c2ccccc21 | -38 | 28 | 39* | -3 | 46 | 85 | 20 | -39
Cc1ccc(-c2nn(-c3ccccc3)cc2C=C2C(=O)CC(C)(C)CC2=O)cc1 | -4 | -165 | -101 | 4 | -26 | -27 | / | /
CCN1CCN(Cc2ccc(NC(=O)c3ccc(C)c(NC(=O)c4c[nH]c5cc(C(F)(F)F)ccc5c4=O)c3)cc2C(F)(F)F)CC1 | 103* | 103* | 67*! | -83* | 94* | 99*! | 11 | 101* | Mdm2 MdmX conf=102*
Cc1nnc(SC(=O)N2c3ccccc3Sc3ccccc32)s1 | 76* | 99* | 19 | -58* | 69* | 62 | / | / | Mdm2 MdmX conf=103*
Cc1ccc2nc(NC(=O)CCCC(=O)O)sc2c1 | 79* | 46 | 83* | -10 | 7 | 51 | 95* | 90*
COc1ccc(-c2cc3c(=O)n(CC(=O)NCCCN4CCC(N5CCCCC5)CC4)ncn3n2)cc1 | -37 | -121 | -61 | -9 | 0 | 7 | / | /
O=C(O)c1ccc(Cl)c(NC(=O)C2CCN(S(=O)(=O)c3cccs3)CC2)c1 | / | 10 | 9 | -1 | -20 | -23 | / | /
N#Cc1c(NC(=O)CSc2ncn[nH]2)sc2c1CCCC2 | 73* | 14 | 90* | 11 | 18 | 58 | 94* | 71*
COc1ccc2c(c1)-c1c(ssc1=S)C(C)(C)N2 | 1 | 4 | 24 | -34 | 81* | 18 | / | / | Mdm2 MdmX conf=95*
O=C(Nc1ccc(NC(=O)c2cccs2)cc1)c1ccc2c(c1)OCCO2 | 10 | 32 | 47* | 0 | 10 | 21 | 45* | 15
Cc1ccc(NC(=O)c2cc3ccccc3oc2=O)cc1S(=O)(=O)N(C)C | 76* | 77* | 81* | -20 | -1 | 84 | 88* | 88*
COc1ccc(C(=O)/C=C/C(=O)N(CC(=O)NC2CCCCC2)Cc2ccc(F)cc2)c(O)c1 | 99* | 102* | 64* | -42 | 37 | 14 | 58* | 105*
NC(=S)n1[nH]c(-c2ccc([N+](=O)[O-])cc2)c(N=Nc2ccccc2[N+](=O)[O-])c1=O | 8 | -5 | -14 | 4 | -38 | 9 | / | /
C#CCN(C[C@@H]1[C@@H](OC(=O)Nc2cccs2)[C@@H](OC(=O)Nc2cccs2)Cn2c(=O)ccc(=O)n21)S(=O)(=O)c1ccc(C)cc1 | / | 96* | 97* | -60* | 81* | -12 | 96* | 108*
CCOC(=O)Cc1csc(NC(=S)NC(=O)c2ccc(C)cc2)n1 | -19 | 47 | 96* | -33 | 13 | 35 | 99* | 97*
CC1(C(=O)O)CCCN1C(=O)c1ccccc1OC(F)(F)F (stereo not given) | / | 1 | 6 | 12 | -20 | 1 | / | /
COc1ccc(N2CC(C(=O)NCCc3ccc(Cl)cc3)CC2=O)cc1 (stereo not given) | -17 | 17 | 15 | 1 | -4 | 0 | / | /
COc1ccc(-n2nc3c(N4CCC(C(=O)NCc5cccc(C)c5)CC4)nnc(C)c3c2C)cc1 | 95* | 99* | 67* | -28 | -23 | -23 | 76* | 80*
COc1ccc(/C=C/c2cc(-c3ccc(C)cc3)o[n+]2C)cc1 | 88* | 67* | 43* | -62* | 56* | 83* | 54* | 103* | Mdm2 MdmX conf=102*
CCCCCCCCO | 0 | -15 | 0 | 0 | 8 | 3 | / | /
SMILES | TRPM1 prom inh | Peg3 prom inh | HIF-2a inh | KKLEB cytotox | CF NFkB inh | Shn3 inh set2 | HIF-2a conf | HIF-1a cs | others
CN(C(=O)C=Cc1ccco1)c1ccccc1 | 1 | -18 | -33 | 2 | -8 | -6 | / | /
COc1cc(N)c(Cc2nccc3cc(OC)c(OC)cc23)cc1OC | 1 | 8 | 11 | 2 | -7 | -2 | / | /
Cc1noc(/C=C/c2ccccn2)c1[N+](=O)[O-] | 54 | 26 | 73* | -11 | 5 | -54 | 86* | 106*
Cc1cccc(OCC(=O)NNc2c3ccccc3nc3ccccc23)c1 | 9 | 48 | 15 | -6 | -34 | 28 | / | /
COc1cc2ccccc2cc1C(=O)N(CCN(C)C)c1nc2ccc(C)cc2s1 | -12 | 0 | -12 | 4 | 24 | 0 | / | /
CCNc1nc(OC)nc(N(OC)S(=O)(=O)c2ccc(C)cc2)n1 | 13 | 15 | 19 | -5 | -17 | -8 | / | /
Cc1cccc(C(=O)Nc2ccc(C(=O)/C=C/c3cccnc3)cc2)c1 | 27 | 109* | 76* | -16 | 38 | 97* | -104 | 104*
Cc1nc2ccccc2c2oc(C(=O)NCCCN3CCCC(C)C3)cc12 (stereo not given) | 3 | -5 | 17 | 12 | -20 | 14 | / | /
COc1cc(/C=C/C(=O)c2ccc3c(c2)OCCO3)cc(OC)c1OC | 51 | 31 | 56* | -12 | 33 | -22 | 48* | 101*
Cc1ccc(Cl)cc1NC1=C/C(=N\S(=O)(=O)c2cccs2)c2ccccc2C1=O | 90* | 110* | 90* | -105* | 92* | 97* | / | / | Mdm2 MdmX conf=102*
O=C(NCc1cc(C(F)(F)F)ccc1Cl)c1cccc2c1C(=O)c1ccc(N3CCC(N4CCCCC4)CC3)cc1S2(=O)=O | / | 99* | 92* | -14 | -15 | 76 | -4 | 100*
COc1cc(CN(C)CC2CCCN(CCc3ccccc3F)C2)cc(Cl)c1OC (stereo not given) | -11 | 25 | 12 | 1 | 6 | -30 | / | /
O=C(O)CCSc1ncnc2sc(-c3ccccc3)cc12 | / | 25 | 91* | -7 | 7 | 61 | 94* | 84*
Cc1ccc(S(=O)(=O)ON2C(=O)c3ccccc3C2=O)c(C)c1 | 39 | 60* | 72* | -3 | 19 | 82 | 59* | -1
CCCCn1nnnc1C(c1cc2ccccc2o1)N1CCOCC1 (stereo not given) | / | / | 0 | / | / | / | / | /
Cc1ccc(S(=O)(=O)N2CCC(C(=O)NCCCN3CCCC3=O)CC2)cc1C | -2 | -5 | 5 | 9 | 3 | -4 | / | /
